Screens (PubChem BioAssay)
CHX counter: Cycloheximide Counterscreen for Small Molecule Inhibitors of Shiga Toxin; cell reporter, cycloheximide protein synthesis inhibition counterscreen; hit rate 12% among 300,000; max response, %; in the data active = max response mostly above about 13%, no sharp cut-off; inactive = mostly below about 14%; also: read at 38.3 µM for the half of the compounds with a filed dose; 0% is about no effect
Shiga toxin inh: A qHTS for Small Molecule Inhibitors of Shiga Toxin. hit rate 9.2% among 290,000. inhibition, % at 38.7 µM. Vero cells, Shiga toxin protein synthesis inhibition reporter; in the data active = inhibition mostly above about 28%, no sharp cut-off; inactive = mostly below about 43%; also: 0% is about no effect
Sm TGR block: qHTS Assay for the Inhibitors of Schistosoma Mansoni Peroxiredoxins; Schistosoma mansoni thioredoxin glutathione reductase (TGR), Q962Y6; purified TGR, DTNB reduction, TNB absorbance 405 nm; Potency, µM (titrated, usually from 114 µM), for the others: top-dose activity change, negative = inhibition, most hits filed as inhibitors; hit rate 3% among 360,000; AID 485364, 2010; also: potency is read from the fitted curve at half-maximal effect; % is scaled to controls: 0 for no effect and ±100 for the full control effect; nearly all actives have a fitted effect of over 60% in size
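First, TGR (20 nM dispensed) and NADPH were mixed with compound. Second, a 15 min room-temperature incubation followed. Third, further NADPH and then DTNB were added to start the reaction. Finally, TNB absorbance was monitored kinetically.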
Pf growth 48h: Primary qHTS for delayed death inhibitors of the malarial parasite plastid, 48 hour incubation; P. falciparum luciferase growth in erythrocytes, 48 h; Potency, µM (titrated, usually from 28.7 µM), inactives show at the highest dose activity change, negative = inhibition, usual class: inhibitors; hit rate 5.9% among 310,000; also: potency is read from the fitted curve at half-maximal effect; % is scaled to controls: 0 for no effect and ±100 for the full control effect
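In quantitative HTS format, infected erythrocytes bearing luciferase-reporter parasites were treated for a single generation at 37 C. Luminescence after adding detection reagent served as the growth measure.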
Pf growth 96h: Primary qHTS for delayed death inhibitors of the malarial parasite plastid, 96 hour incubation; P. falciparum luciferase reporter growth, 96 h; Potency, µM (titrated, usually from 28.7 µM), for inactives: top-dose activity change, negative = inhibition, most hits filed as inhibitors; hit rate 6.9% among 320,000; AID 504834, 2011; also: potency is read from the fitted curve at half-maximal effect; % is scaled to controls: 0 for no effect and ±100 for the full control effect
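Readout is luminescence from an integrated firefly luciferase in P. falciparum. Red cells, 2% hematocrit and 0.05% parasitemia final, were cultured with compound through two parasite generations (96 hours) at 37 C, 5% CO2.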
NS1 inh: qHTS Assay for Inhibitors of Influenza NS1 Protein Function. Potency, µM (top dose mostly 46.1 µM), for the others: at the top dose activity, positive = more growth. hit rate 0.4% among 270,000. AID 2326, 2010; calls by dose curve; also: potency is read from the fitted curve at half-maximal effect; actives are rising curves; nearly all actives have a fitted effect of over 50% in size
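OD600 was taken as the measure of yeast growth restored by compound in an NS1-expressing S. cerevisiae strain. Cells had been washed out of glucose medium and diluted 1:100 into galactose -URA medium, pH 6.0.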
Numbers without * were called inactive; i = inactive; ? = inconclusive; nt = no result given; ! = not confirmed by another sample; [ ] = dose if it differs, or a comment. Rows were chosen to be rich in hits. Some 21% of all compounds tested hit in one or more screens of this group. Unless noted, calls follow the shape of the dose curve; as a rule, active = well fitted curve in the direction sought with a large enough effect; inconclusive = small, poorly fitted or top-dose-only effect, or another doubt; inactive = no such curve, though single readings can be large; an effect the other way counts as inactive or inconclusive.

SMILES	CHX counter	Shiga toxin inh	Sm TGR block	Pf growth 48h	Pf growth 96h	NS1 inh
Cc1ccc(C(=O)NS(=O)(=O)c2ccc(N=NN(C)C)cc2)cc1	4.9	-1.7	nt	9.4%	?	4.7%
Cc1ccc2nc(N3CCN(C(=O)C4CC4)CC3)sc2c1	nt	nt	-1.5%	nt	nt	nt
O=C(NCc1cccs1)c1cc(-c2cccc(Cl)c2)on1	25.6*	43.6*	0.0%	70.1%	14.2%	-3.9%
CN=c1scc(-c2ccccc2F)n1/N=C(\C)c1cccnc1	48.0*	148.5*	8.2%	0.0%	?	2.1%
N#Cc1ccccc1S(=O)(=O)N1CCN(C(=O)Cc2coc3cc(O)ccc23)CC1	nt	nt	-21.0%	?	?	nt
N#Cc1ccc(OCC(=O)N(C2CCCCC2)C2CCS(=O)(=O)C2)cc1 (centres undefined)	nt	nt	0.8%	8.1%	-31.0%	nt
O=C(COc1ccccc1F)Nc1cc(S(=O)(=O)N2CCOCC2)ccc1N1CCOCC1	-2.8	-12.2	12.2%	11.7µM*	?	nt
Cc1cccc(NC(=O)C2CCN(S(=O)(=O)c3cccc4nsnc34)CC2)c1C	nt	nt	7.8%	nt	nt	nt
COc1ccc(NC(=O)CN(C)C(=O)Cc2c[nH]c3ccccc23)cc1	nt	nt	-3.9%	?	?	nt
CC(C(=O)NC1CCCCC1)N(Cc1ccccc1)C(=O)c1snc(C(N)=O)c1N (centres undefined)	-2.4	-5.2	7.9%	-9.7%	?	6.1%
O=C(CN1CCCN(Cc2ccc(F)cc2)S1(=O)=O)NCc1ccccc1Cl	nt	nt	-4.9%	nt	nt	nt
COc1ccc(CCNC(=O)Cn2cnc3c(cnn3C(C)(C)C)c2=O)cc1OC	6.4	-5.1	4.3%	6.9%	10.4µM*	-7.8%
O=C(NC(=S)N1CCCC1)c1cccc([N+](=O)[O-])c1	-3.2	-3.5	1.7%	-16.2%	-0.5%	6.6%
CC[C@@H]1[C@H]2CCCC(=O)N3CC[C@@H](C[C@@H]1OC(=O)NCc1ccccc1)[C@@H]23	-1.8	-9.9	35.5µM*	29.5%	?	11.2%
CCN(CC)CCN(Cc1cc2cc3c(cc2[nH]c1=O)OCCO3)C(=S)NC	-1.4	-1.0	-18.3%	17.0%	0.0%	-8.0%
C[C@@H](NC(=O)c1ncn(Cc2ccccc2)c1C(=O)N[C@H](C)c1ccccc1)c1ccccc1	nt	nt	-4.3%	13.1µM*	?	nt
COc1ccc(-n2nc(C(=O)Nc3ccccc3OC)c3c4ccccc4n(C)c3c2=O)cc1Cl	nt	nt	3.5%	nt	nt	nt
Cc1ccn2c(=O)nc(SCC(=O)N3N=C(c4cccs4)CC3c3ccc(F)cc3)nc2c1 (centres undefined)	nt	nt	-17.0%	?	4.65µM*	nt
CCOc1ccc(C(=O)Nc2cccc(NC(=O)c3cccs3)c2)cc1[N+](=O)[O-]	7.9	-2.6	-2.6%	-16.1%	11.7µM*	8.4%
CNC(=O)c1c(NC(=O)C(C)C)sc2c1CCC2	-4.8	-1.9	44.7µM*	2.33µM*	-8.6%	-12.0%
O=C(NC1CCN(C(=O)Nc2cccc(F)c2)CC1)C1CCCCC1	1.4	19.2	-13.5%	-4.4%	11.7µM*	4.6%
O=C(CCl)Nc1ccc(-c2ccccc2)cc1	-7.2	-20.6	4.47µM*	?	13.1µM*	nt
Cc1cc(NC(=O)c2ccccc2)ccc1NC(=O)Cc1ccccc1	-1.7	nt	-9.6%	-12.4%	4.15µM*	10.0%
COc1cccc(/C=N/NC(=O)CCCC(=O)Nc2ccc(Br)cc2)c1	0.0	10.7	-0.2%	15.1%	-6.8%	-0.6%
O=C(O)c1c[nH]c2c(ccc3[nH]cc(C(=O)O)c(=O)c32)c1=O	nt	nt	nt	nt	nt	-6.2%
SMILES	CHX counter	Shiga toxin inh	Sm TGR block	Pf growth 48h	Pf growth 96h	NS1 inh
COc1cccc(N2CC(NC(=O)c3cc(Cl)ccc3OC)CC2=O)c1 (centres undefined)	nt	nt	8.7%	nt	nt	nt
CC(=O)[O][Hg][c]1ccccc1	nt	nt	nt	1.51µM*	3.01µM*	nt
CC(C)(C)NS(=O)(=O)c1ccc(NC(=O)CS(=O)(=O)Cc2ccccc2)cc1	-1.3	-8.7	1.6%	-3.2%	?	0.2%
O=C(NCC(=O)N(Cc1cccs1)C(C(=O)NC1CCCCC1)c1cccnc1)c1ccco1 (centres undefined)	-1.4	16.8	-4.1%	0.0%	?	-6.0%
COc1cccc(-c2nn(C)c3sc(C(=O)Nc4ccc5c(c4)OCCO5)cc23)c1	60.7*	74.7*	-3.4%	?	27.5%	-8.6%
N#Cc1nc(Cc2cccc3ccccc23)oc1NCc1ccco1	-3.9	-10.0	?	?	?	-87.5%
COc1ccc(OC)c(-c2csc(NC(=O)Cc3ccc(F)cc3)n2)c1	17.0	36.4	11.3%	?	-32.4%	-1.1%
c1ccc2c(c1)OCC(c1csc3ncnc(N4CCCC4)c13)O2 (centres undefined)	-1.9	-14.1	-5.2%	nt	9.28µM*	-3.5%
Cc1ccc(NC(=O)c2cc3c(s2)CCCC3)cc1	54.0*	103.6*	-2.3%	206.8%	195.7%	nt
CCN(CC(=O)Nc1ccc2c(c1)OCCO2)C(=O)/C=C/c1cccc(OC)c1OC	nt	nt	0.8%	44.4%	66.8%	nt
O=C(Nc1ccc(Br)cc1)NC1CCCCCCC1	44.0*	137.0*	1.1%	104.6%	?	-7.3%
CCOc1ccc(NC(=O)CSCC(=O)O)cc1	12.5	-16.0	-20.8%	12.0%	nt	2.2%
CCOc1ccc(NC(=O)COC(=O)c2ccc3c(c2)C(=O)N(CCc2ccccc2)C3=O)cc1	18.7*	65.5*	-7.7%	?	-2.7%	-5.5%
O=C(Nc1ccc(N2CCCC2)c(Cl)c1)c1cccs1	71.3*	95.0*	nt	?	?	-34.9%
O=C(NCCN1C(=O)S/C(=C/c2cccnc2)C1=O)c1cccs1	nt	nt	-8.5%	?	?	nt
CCCc1cc(=O)oc2cc(OC3CCCCC3=O)ccc12 (centres undefined)	13.1	-1.9	0.0%	13.5%	4.2%	-2.7%
O=C(Nc1ccc2oc(-c3ccc(Cl)c(Cl)c3)nc2c1)c1ncn[nH]1	27.5*	66.2	2.7%	nt	100.6%	10.6%
COc1ccc(N2CCN(CCCNC(=O)c3ccc4nc(Cc5ccccc5)oc4c3)CC2)cc1	nt	nt	1.2%	nt	nt	nt
COc1cccc(OC)c1C(=O)N1CCOCC1	-2.3	11.2	0.7%	-8.1%	14.7µM*	-2.0%
Cc1cccc(NC(=O)CSc2nc(-c3cccs3)cc(C(F)(F)F)c2C#N)c1C	nt	nt	19.1%	nt	nt	nt
N#Cc1c(NC(=O)c2nc3ncccn3n2)sc2c1CCCCC2	30.3*	58.4*	-2.7%	78.6%	13.4%	-3.6%
CCOC(=O)c1sc(NC(C)=O)cc1C	1.2	34.6	5.0%	-2.3%	-2.9%	-94.0%
COc1ccc(CN(Cc2nc3ccccc3c(=O)[nH]2)C(=O)c2ccco2)cc1	4.7	26.8	-2.2%	-26.9%	-23.8%	-18.9%
